# Assay results taken from PubChem BioAssay (NCATS).
# Records with an inconclusive call do not appear. A call without a number means that no potency is given here. Activity calls are given as the source filed them. Calls come from the whole dose curve.
# Test: Cytotoxicity counterscreen for inhibitors of SARS-CoV-2 cell entry (AID 1645845); note: nearly all actives have a fitted effect of over 50% in size
# Details: cell viability (SARS-CoV-2 entry assay cells); series mostly up to 57.1 µM
# Outline: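 HEK293-ACE2 cells (Expi293F stably expressing human ACE2) seeded overnight, then compound for 1 h plus 48 h at 37C. Viability as ATP content by luminescence; normalized to wells with cells and media-only wells.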
row,SMILES,Potency
1,C#C[C@]1(O)CC[C@H]2[C@@H]3CCC4=CC(=O)CC[C@@H]4[C@H]3CC[C@@]21CC,inactive
2,Cc1c(I)c(=O)n(-c2ccccc2)n1C,inactive
3,CCOC(=O)c1ccc(O)cc1,inactive
4,Cc1ccc(-c2ncc(Cl)cc2-c2ccc(S(C)(=O)=O)cc2)cn1,inactive
5,C[C@]12CCC(=O)C=C1CC[C@@H]1[C@@H]2[C@@H](O)C[C@@]2(C)[C@H]1CC[C@]2(O)C(=O)COC(=O)CCC(=O)O,inactive
6,C/C(=N\O)[C@@H](C)NCC(C)(C)CN[C@H](C)/C(C)=N/O,inactive
7,Nc1ccc(C(=O)Oc2ccccc2)c(O)c1,inactive
8,Oc1cccc(O)c1,inactive
9,CC(C(=O)O)c1ccc(/C=C2\CCCCC2=O)cc1 (stereo unspecified),inactive
10,OCCc1ccccc1,inactive
11,CCC1=C(C)CN(C(=O)NCCc2ccc(S(=O)(=O)NC(=O)NC3CCC(C)CC3)cc2)C1=O (stereo unspecified),inactive
12,NS(=O)(=O)c1cc(C2(O)NC(=O)c3ccccc32)ccc1Cl (stereo unspecified),inactive
13,CO/N=C(\C(=O)N[C@@H]1C(=O)N2C(C(=O)O)=C(C[N+]3(C)CCCC3)CS[C@H]12)c1csc(N)n1,inactive
14,O=C(CO)[C@@H](O)[C@H](O)[C@@H](O)CO,inactive
15,CC(C)Cc1ccc(CC(=O)O)cc1,inactive
16,CCCCC(CC)COC(=O)c1ccccc1O (stereo unspecified),inactive
17,CCn1cc(C(=O)O)c(=O)c2cc(F)c(N3CCNC(C)C3)c(F)c21 (stereo unspecified),inactive
18,COc1cnc(NS(=O)(=O)c2ccc(N)cc2)nc1,inactive
19,CN(CC1(C)CCCO1)S(=O)(=O)c1ccc(Cl)c(S(N)(=O)=O)c1 (stereo unspecified),inactive

row,SMILES,Potency
1,CC(C)(C)NC[C@H](O)COc1cccc2c1CCCC2=O,inactive
2,CC1CCc2c(N3CCC(O)CC3)c(F)cc3c(=O)c(C(=O)O)cn1c23 (stereo unspecified),inactive
3,C=CCN1CCc2nc(N)sc2CC1,inactive
4,Cc1oc(=O)oc1CN1CCN(c2cc3c(cc2F)c(=O)c(C(=O)O)c2n3C(C)S2)CC1 (stereo unspecified),inactive
5,CC1(C)O[C@@H]2C[C@H]3[C@@H]4CCC5=CC(=O)C=C[C@]5(C)[C@@]4(F)[C@@H](O)C[C@]3(C)[C@]2(C(=O)CO)O1,inactive
6,COc1cc(C(=O)NS(=O)(=O)c2ccccc2C)ccc1Cc1cn(C)c2ccc(NC(=O)OC3CCCC3)cc12,inactive
7,O=C(C1CCCCC1)N1CC(=O)N2CCCc3ccccc3C2C1 (stereo unspecified),inactive
8,COC(=O)c1ccc(O)cc1,inactive
9,CCCCCCCCCCCCSCCOCCO,inactive
10,CN(C)C(=O)Oc1ccc[n+](C)c1,inactive
11,CO[C@@]1(NC(=O)CSCC#N)C(=O)N2C(C(=O)O)=C(CSc3nnnn3C)CS[C@@H]21,inactive
12,O=C(O)c1ccccc1S,inactive
13,CCCc1ccc(OCC(=O)N2CCN(C(=O)COc3ccc(CCC)cc3OC)CC2)c(OC)c1,inactive
14,C/C=C1\[C@H]2C=C(C)C[C@]1(N)c1ccc(=O)[nH]c1C2,inactive
15,CCn1cc(C(=O)O)c(=O)c2cnc(N3CCNCC3)nc21,inactive
16,Nc1ccc(S(=O)(=O)NC(=O)c2ccccc2)cc1,inactive
17,COC(=O)N/N=C/c1c[n+]([O-])c2ccccc2[n+]1[O-],inactive
18,CC(=O)O[C@]1(C(C)=O)CC[C@H]2[C@@H]3C[C@H](C)C4=CC(=O)CC[C@]4(C)[C@H]3CC[C@@]21C,inactive
19,CN[C@@H]1CCc2[nH]c3ccc(C(N)=O)cc3c2C1,inactive

# Test: Primary qHTS to identify inhibitors of SARS-CoV-2 cell entry (AID 1645846); note: nearly all actives have a fitted effect of over 45% in size
# Details: SARS-CoV-2 pseudovirus cell entry assay, luminescence; activity change, negative = inhibition: at 57.1 µM (top of the series) unless noted; series mostly up to 57.1 µM
# Outline: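 Entry measured by luciferase signal 48 h after adding SARS-CoV-2-S pseudotyped MLV particles to HEK293-ACE2 cells preincubated 1 h with compounds. Normalisation: bald particles and spike particles.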
SMILES,Potency,"activity change, negative = inhibition [%]"
C#C[C@]1(O)CC[C@H]2[C@@H]3CCC4=CC(=O)CC[C@@H]4[C@H]3CC[C@@]21CC,inactive,
Cc1c(I)c(=O)n(-c2ccccc2)n1C,inactive,
CCOC(=O)c1ccc(O)cc1,inactive,
Cc1ccc(-c2ncc(Cl)cc2-c2ccc(S(C)(=O)=O)cc2)cn1,inactive,
C[C@]12CCC(=O)C=C1CC[C@@H]1[C@@H]2[C@@H](O)C[C@@]2(C)[C@H]1CC[C@]2(O)C(=O)COC(=O)CCC(=O)O,inactive,
C/C(=N\O)[C@@H](C)NCC(C)(C)CN[C@H](C)/C(C)=N/O,inactive,
Nc1ccc(C(=O)Oc2ccccc2)c(O)c1,inactive,
Oc1cccc(O)c1,inactive,
CC(C(=O)O)c1ccc(/C=C2\CCCCC2=O)cc1 (stereo unspecified),inactive,
OCCc1ccccc1,inactive,
CCC1=C(C)CN(C(=O)NCCc2ccc(S(=O)(=O)NC(=O)NC3CCC(C)CC3)cc2)C1=O (stereo unspecified),inactive,
NS(=O)(=O)c1cc(C2(O)NC(=O)c3ccccc32)ccc1Cl (stereo unspecified),inactive,
CO/N=C(\C(=O)N[C@@H]1C(=O)N2C(C(=O)O)=C(C[N+]3(C)CCCC3)CS[C@H]12)c1csc(N)n1,,-9.52
O=C(CO)[C@@H](O)[C@H](O)[C@@H](O)CO,,-14.3
CC(C)Cc1ccc(CC(=O)O)cc1,inactive,
CCCCC(CC)COC(=O)c1ccccc1O (stereo unspecified),inactive,
CCn1cc(C(=O)O)c(=O)c2cc(F)c(N3CCNC(C)C3)c(F)c21 (stereo unspecified),inactive,
COc1cnc(NS(=O)(=O)c2ccc(N)cc2)nc1,inactive,
CN(CC1(C)CCCO1)S(=O)(=O)c1ccc(Cl)c(S(N)(=O)=O)c1 (stereo unspecified),,-32.6

SMILES,Potency,"activity change, negative = inhibition [%]"
CC(C)(C)NC[C@H](O)COc1cccc2c1CCCC2=O,,-5.98
CC1CCc2c(N3CCC(O)CC3)c(F)cc3c(=O)c(C(=O)O)cn1c23 (stereo unspecified),inactive,
C=CCN1CCc2nc(N)sc2CC1,inactive,
Cc1oc(=O)oc1CN1CCN(c2cc3c(cc2F)c(=O)c(C(=O)O)c2n3C(C)S2)CC1 (stereo unspecified),inactive,
CC1(C)O[C@@H]2C[C@H]3[C@@H]4CCC5=CC(=O)C=C[C@]5(C)[C@@]4(F)[C@@H](O)C[C@]3(C)[C@]2(C(=O)CO)O1,inactive,
COc1cc(C(=O)NS(=O)(=O)c2ccccc2C)ccc1Cc1cn(C)c2ccc(NC(=O)OC3CCCC3)cc12,inactive,
O=C(C1CCCCC1)N1CC(=O)N2CCCc3ccccc3C2C1 (stereo unspecified),,0.685
COC(=O)c1ccc(O)cc1,inactive,
CCCCCCCCCCCCSCCOCCO,inactive,
CN(C)C(=O)Oc1ccc[n+](C)c1,inactive,
CO[C@@]1(NC(=O)CSCC#N)C(=O)N2C(C(=O)O)=C(CSc3nnnn3C)CS[C@@H]21,inactive,
O=C(O)c1ccccc1S,inactive,
CCCc1ccc(OCC(=O)N2CCN(C(=O)COc3ccc(CCC)cc3OC)CC2)c(OC)c1,,-6.24
C/C=C1\[C@H]2C=C(C)C[C@]1(N)c1ccc(=O)[nH]c1C2,inactive,
CCn1cc(C(=O)O)c(=O)c2cnc(N3CCNCC3)nc21,,0.978
Nc1ccc(S(=O)(=O)NC(=O)c2ccccc2)cc1,inactive,
COC(=O)N/N=C/c1c[n+]([O-])c2ccccc2[n+]1[O-],inactive,
CC(=O)O[C@]1(C(C)=O)CC[C@H]2[C@@H]3C[C@H](C)C4=CC(=O)CC[C@]4(C)[C@H]3CC[C@@]21C,,-11.3
CN[C@@H]1CCc2[nH]c3ccc(C(N)=O)cc3c2C1,,-34.4
